Screening results: PubChem, National Center for Advancing Translational Sciences (NCATS)
This is a sample that favours compounds with a hit; in the whole collection about 7% have one here.
ATXN2 expr inh – inhibitors of ATXN2 expression | HEK-293 ATXN2-luciferase reporter, luminescence, 24 h | 360,000 tested, 0.72% active | Potency, µM (top dose mostly 57 µM), for the others: at the highest dose activity change, negative = inhibition, hits mostly inhibitors; also: potency is read from the fitted curve at half-maximal effect; % is scaled to controls: 0 for no effect and ±100 for the full control effect; nearly all actives have a fitted effect of over 55% in size
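qHTS (up to 57 uM final) was run with 24 h compound exposure of reporter cells at 37 °C. Each well was multiplexed: SteadyGlo luminescence measured ATXN2-luciferase expression after a fluorogenic Gly-Phe-AFC viability readout (25 uM final).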
D3 antag – blocks the human D3 dopamine receptor; P35462; D3R cells, DiscoveRx beta-arrestin luminescence, antagonist mode; hits give low values; max response, negative = inhibition, %; 360,000 tested, 2.5% active; AID 652054; in the data active = max response below about -50%; inconclusive = no clear call, values can overlap the other calls; also: % is scaled to controls: 0 for no effect and ±100 for the full control effect
Target sequence (P35462 whole entry, looked up): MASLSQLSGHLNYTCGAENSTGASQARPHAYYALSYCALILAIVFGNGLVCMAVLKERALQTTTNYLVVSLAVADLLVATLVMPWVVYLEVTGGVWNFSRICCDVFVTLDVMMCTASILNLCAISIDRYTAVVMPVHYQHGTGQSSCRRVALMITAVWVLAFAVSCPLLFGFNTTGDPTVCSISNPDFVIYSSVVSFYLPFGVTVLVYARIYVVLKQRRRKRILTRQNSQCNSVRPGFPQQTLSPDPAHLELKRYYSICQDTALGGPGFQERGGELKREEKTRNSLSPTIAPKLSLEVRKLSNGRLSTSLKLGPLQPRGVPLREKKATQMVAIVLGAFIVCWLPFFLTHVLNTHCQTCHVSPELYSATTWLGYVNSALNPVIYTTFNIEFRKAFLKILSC
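Cells expressing the human receptor were seeded at 1500 cells/well, incubated overnight at 37 degrees C in 5% CO2, then exposed to library compounds with dopamine controls for 90 minutes at 37 degrees C before luminescent detection.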
S2 tox – cell viability loss in ATXN counter-screen. S2 cells (HEK-293 line with an ATXN2-luciferase reporter) viability, CellTiter-Fluor protease fluorescence, 24 h. AID 651635. Potency, µM (doses to about 56.7 µM), most hits filed as cytotoxic. 400,000 tested, 0.49% active; also: potency is read from the fitted curve at half-maximal effect; nearly all actives have a fitted effect of over 40% in size
IL-1B inflam inh – inhibitors of inflammasome signaling (IL-1 beta secretion); THP-1 LPS/ATP IL-1B secretion, AlphaLISA, 16 h; hits give low values; activity change, % at 57.5 µM; 360,000 tested, 4.7% active; in the data active = activity change below about -50%; inconclusive = mostly about -30% to -49%; also: % is scaled to controls: 0 for no effect and ±100 for the full control effect
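THP-1 cells pretreated 1 hr with compounds (up to 57.5 uM final), then stimulated with LPS (250 ng/mL final) plus ATP (1.25 mM final); secreted IL-1B measured by AlphaLISA after 16 hr, decreased signal indicating inhibition.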
DRD3 agonist – agonists of human D3 dopamine receptor | AID 652048 | P35462 | max activation, % | 410,000 tested, 0.58% active | D3R DiscoveRx beta-arrestin cells, luminescence, 90 min; in the data active = max activation above about 30%; also: 0% is about no effect
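Agonist mode: compounds and dopamine controls were applied to plated cells for 90 min at 37 degrees C after an overnight attachment at 1500 cells/well. Luminescent read-out followed 30 - 60 minutes at room temperature with DiscoveRx detection reagent.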
a7 integrin act – integrin-mediated muscular dystrophy alleviation activation | alpha7betagal myoblasts, beta-gal FDG fluorescence, 48 h | Potency, µM (highest dose often 38.3 µM), for the others: at the top dose activation, actives largely listed as activators | 350,000 tested, 0.064% active | AID 624291;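 also: potency is read from the fitted curve at half-maximal effect; 100% = response of the positive control SU9516; nearly all actives have a fitted effect of over 60% in size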
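alpha7betagal+/- myoblasts (passage 13, 250/well) treated 48 h at 37C with compounds at 1:260 dilution of DMSO stock. Lysed, then beta-galactosidase activity read as FDG fluorescence (ex 480/em 540) after 30 min, with pre-read for autofluorescence.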
Numbers without * were called inactive; i = inactive; ? = inconclusive; . = not tested or not shown; [ ] = dose if it differs, or a comment. Unless noted, calls follow the shape of the dose curve; as a rule, active = well fitted curve in the direction sought with a large enough effect; inconclusive = small, poorly fitted or top-dose-only effect, or another doubt; inactive = no such curve, though single readings can be large; an effect the other way counts as inactive or inconclusive.

SMILES	ATXN2 expr inh	D3 antag	S2 tox	IL-1B inflam inh	DRD3 agonist	a7 integrin act
NC(=O)CSc1ncnc2c1nnn2Cc1ccc(F)cc1	-9%	8	?	-96*	-4	-8%
O=C1c2ccccc2C(=O)N1c1nccs1	2%	13	i	-6	1	?
CC1N(C)c2cc(NC(=O)c3cccs3)c(P(=O)(Nc3ccc([N+](=O)[O-])cc3)N3CCOCC3)cc2C1(C)C (stereo not drawn)	-21%	-27	?	-58*	-12	10%
Cc1ccccc1CC1CCN(CCCNC(=O)Nc2ccccc2)CC1	.	-83*	i	?	-5	-70%
O=C(CSc1c2c(nc3ccc(Cl)cc13)CCCC2)N1CCN(C(=O)c2ccco2)CC1	.	-4	?	-79*	-13	-50%
COc1ccc(NC(=O)C2CCCN(c3ncnc4onc(C)c34)C2)cc1OC (stereo not drawn)	-15%	.	i	.	6	.
CSCCC(=O)Nc1cc(S(=O)(=O)N2CCOCC2)ccc1N1CCN(C)CC1	-9%	-23	i	-72*	-3	3%
CCOC(=O)c1sc2nc(-c3cccnc3)ccc2c1N	66%	5	.	0	0	-1%
O=C(NCCc1ccccc1)c1cnc(Cl)c(Cl)c1	20%	-1	i	-87*	-7	8%
COc1cccc(CNC(=O)C2CCN(S(=O)(=O)N3CCCCC3)CC2)c1	-5%	18	i	3	16	2%
CN(C)C(=O)COC(=O)c1cccc(S(=O)(=O)Nc2ccc(OCc3ccccc3)cc2)c1	8%	5	i	5	0	-13%
CC(C)(C)OC(=O)CNC(=O)c1[nH]cnc1C(=O)NCCCCCN	-4%	7	i	17	1	0%
O=[N+]([O-])c1ccc(S(=O)(=O)NN=Cc2ccc(Cl)c(Cl)c2)cc1	-23%	-51*	i	-21	7	-17%
COc1ccc(Nc2nc(OC)nc(N3CCOCC3)n2)cc1	-7%	11	i	-13	2	10%
C=C(C(=O)c1ccccc1)C(C)C(=C)C(=O)c1ccccc1	28µM*	?	25µM*	-103*	-3	-53%
O=C(Nc1cc2c(cc1Cl)OCCCO2)c1ccccc1	65%	29	i	-7	3	?
Nn1c(-c2cccc(Br)c2)n[nH]c1=S	-11%	-85*	i	2	-15	11%
CC(C)Oc1cccc(C(=O)C2CCCN(Cc3cnc(N4CCCC4)s3)C2)c1 (stereo not drawn)	-23%	-83*	i	?	-18	-10%
COc1ccc(C(=O)NNC(=O)CSc2nnc(COc3ccccc3)n2C)cc1	1%	3	i	-27	2	7%
Cc1ccc(NC(=O)c2cc(C(C)(C)C)nn2Cc2ccccc2)cc1	26%	51	i	-81*	17	-19%
Cc1ccc(C(=O)NC2(C(F)(F)F)N=C3SCCN3C2=O)cc1 (stereo not drawn)	-3%	13	i	-6	3	3%
COc1ccccc1OCC1CNC(=O)O1 (stereo not drawn)	6%	.	i	.	0	.
O=C(NCCc1ccc(F)cc1)C(=O)NCC(c1ccco1)S(=O)(=O)c1cccs1 (stereo not drawn)	.	.	.	.	2	.
CCn1c(=N)n(CC(=O)c2cccc([N+](=O)[O-])c2)c2ccccc21	-15%	10	?	-27	0	-1%
COc1ccccc1NC(=S)NC(C)C(c1cccs1)N1CCOCC1 (stereo not drawn)	.	9	i	-10	3	0%
CC1CCCN(CCCNC(=O)c2cc3c(s2)-c2ccccc2OC3)C1 (stereo not drawn)	-22%	?	?	-77*	-15	-15%
